Screening results (PubChem BioAssay)
USP17 block = blocks human USP17 ubiquitin-rhodamine cleavage. 47,000 tested, 6.5% active. inhibition, % at 50 µM. A8MUK1. purified USP17, Ub-rhodamine cleavage fluorescence, 3 h
USP8 inh = blocks human USP8 ubiquitin-rhodamine cleavage | purified USP8, Ub-rhodamine cleavage fluorescence, 30 min | inhibition, % at 20 µM | 47,000 tested, 4.2% active | AID 1645853
USP28 inh = blocks human USP28 ubiquitin-rhodamine cleavage | Q96RU2 | purified USP28, Ub-rhodamine cleavage fluorescence, 30 min | inhibition, % at 25 µM | 47,000 tested, 3% active
USP30 block = blocks human USP30 ubiquitin-rhodamine cleavage | purified USP30, Ub-rhodamine cleavage fluorescence | 47,000 tested, 5.3% active | inhibition, % at 25 µM | Q70CQ3
The depositor's hits bear a star; i = inactive; nt = not tested or not shown. Only some compounds are listed: those with a hit (about 13% of all), similar ones and a draw of the others. Cut-off read from the data, not from the text of the source: active = inhibition above about 30%; inactive = the rest.

SMILES	USP17 block	USP8 inh	USP28 inh	USP30 block
CCOc1ccc(NC(=O)COc2ccccc2C)c2cccnc12	-4.2	-1.1	-6.0	-18.4
COCCCn1c(C(=O)N2CCC(C)CC2)cc2c(=O)n3cccc(C)c3nc21	0.8	12.3	0.1	6.6
Cc1ccc(C)c(NC(=O)CCc2c(C)nn(-c3cc(N4CCOCC4)ncn3)c2C)c1	19.6	1.5	6.0	34.0*
Cc1cccc(NC(=O)Cn2c(N3CCOCC3)nc3cc(C)n(C)c3c2=O)c1	47.5*	10.3	11.7	60.8*
Cc1ccc(-n2c(=O)[nH]c3c(C(N)=O)nc(-c4ccccn4)nc32)cc1	8.7	-63.6	-28.0	-78.9
CCc1cccc(NC(=O)Cn2c(-c3nc(C)no3)cccc2=O)c1	-14.9	19.2	19.0	8.2
Cc1cccc(NC(=O)CSc2nnc(-c3n[nH]c4c3CCC4)n2N)c1	63.3*	8.2	14.2	28.4
Cc1ccc(CN2CCCn3nc(C(=O)NCc4ccc(C)o4)cc3C2=O)cc1	18.2	13.6	16.5	23.2
CCCCn1c(=O)n(CC(=O)NCc2ccc(C)cc2)c(=O)c2c1nc(CO)n2CCC	5.2	15.1	10.9	25.3
O=C(Cn1c(-c2nc(-c3ccccc3)no2)cccc1=O)Nc1ccccc1	34.1*	25.1	6.5	21.9
CC1Cc2ccccc2N1C(=O)Cn1c(=O)cc(O)c2ccccc21 (configuration not stated)	-7.3	-12.4	56.6*	2.3
O=C(C1CCN(S(=O)(=O)c2ccc(Cl)cc2)CC1)N1CCOCC1	-11.2	-11.3	-3.2	-4.2
COc1ccc(OC)c(-c2cc(C(=O)Nc3c(C)nn(Cc4ccccc4)c3C)no2)c1	2.8	2.8	79.8*	-72.1
Cc1ccc2c(Nc3ccccc3)c(-c3nc(C)no3)cnc2n1	-14.4	-3.4	12.1	-27.1
O=C(Cn1cnc(-c2noc(-c3ccc(F)cc3)n2)c1)Nc1ccccc1F	10.0	66.7*	-0.1	3.0
O=C(Cn1nc2c3c4c(sc3ncn2c1=O)CCCCC4)Nc1ccc(Cl)cc1F	69.8*	91.9*	18.3	28.6
COc1ccc(-c2noc(C3(c4cccc(F)c4)CCOCC3)n2)cc1	-4.7	2.9	-8.9	-12.2
COc1cc(OC)c2c(C)c(CC(=O)Nc3cccc(C(C)O)c3)c(=O)oc2c1 (configuration not stated)	30.3*	3.1	9.4	6.9
COc1cccc(C(=O)N2CCN(c3ncnc4c3nnn4Cc3ccccc3)CC2)c1	18.6	12.3	32.7*	35.3*
COc1ccc(/C=C/c2ccc(=O)n(Cc3ccccc3)n2)cc1	19.7	8.7	13.0	16.4
C[C@@H]1CCC2(C)CC[C@]3(C)C(=CCC4[C@@]5(C)CCC(O)C(C)(C)C5CC[C@]43C)C2[C@H]1C (some centres not stated)	9.3	5.9	9.9	21.4
Cc1cccc(CNS(=O)(=O)c2ccc(-c3cc(C(F)(F)F)on3)s2)c1	43.2*	21.2	9.7	19.4
Cc1ccccc1CNC(=O)c1ccc(-c2ccc(N3CCCC3)nn2)cc1	47.7*	3.7	4.2	-3.3
CCOC(=O)Cc1cc(=O)n2[nH]c(-c3ccc(C)cc3)cc2n1	30.6*	-24.6	17.0	-138.1
Cc1c(F)cccc1NC(=O)C1CCCN(c2nnc3ccccn23)C1 (configuration not stated)	4.2	16.8	-0.1	8.4
SMILES	USP17 block	USP8 inh	USP28 inh	USP30 block
Cc1cccc(-n2nnc3c(=O)n(Cc4ccc([N+](=O)[O-])cc4)cnc32)c1	nt	-7.9	-5.0	-4.9
O=C(NCc1ccc(Br)cc1)c1cc(-c2cccnc2)n[nH]1	36.9*	90.5*	14.8	24.1
Cc1cc(C(F)(F)F)n2nc(C(=O)N3CCn4ncnc4C3)cc2n1	8.3	11.5	-4.7	15.0
COc1cc(OC)cc(N2C(=O)CCC2(C)C(=O)NC2CCCC2)c1 (configuration not stated)	-23.6	-25.6	-16.0	-34.9
CCOCCCNC(=O)c1cc2c(=O)n3cccc(C)c3nc2n1Cc1ccccc1	40.6*	15.1	13.3	44.0*
CN1c2cc(Cl)ccc2-c2nc(SCC(=O)Nc3ccc(F)cc3)ncc2S1(=O)=O	0.0	-0.8	1.3	-18.9
COc1ccc([C@H]2C[C@@H](NCc3cnc(C)s3)CC[C@]23CCC(=O)N3)cc1OC	-10.3	-2.9	-5.8	-3.4
COc1cccc(C(=O)N2CCN(Cc3cc(=O)c4ccccc4[nH]3)CC2)c1	1.0	12.5	4.0	5.1
CCc1noc(-c2ccnc(-n3cnc(C(=O)NC4CCCC4)c3)c2)n1	-1.9	8.5	-1.1	7.5
Cc1cc(O)c(C)c(O)c1C=O	4.9	8.6	3.1	27.4
COc1ccccc1CN(C(=O)c1ccco1)C(C(=O)NC1CCCC1)c1ccc(C(C)C)cc1 (configuration not stated)	2.3	1.8	10.2	35.1*
CN1C(=O)C2(CC(=O)Nc3c2cnn3-c2ccccc2)c2c(Cl)cccc21 (configuration not stated)	-1.5	-4.5	nt	nt
Cc1ccc(NC(=O)c2cc(-c3ccccn3)nc3ccc(C)cc23)cc1	-2.4	-12.2	-30.7	-68.5
O=C(COc1ccc(F)cc1)Nc1cc(F)c2nc(N3CCOCC3)ccc2c1	51.3*	41.2*	-1.2	-4.0
COC(=O)C(NC(=O)CCc1nnc2ccc(N3CCN(c4cccc(OC)c4)CC3)nn12)C(C)C (configuration not stated)	7.5	34.0*	3.5	9.3
COc1ccc(NC(=O)Cc2cc(OC)c(OC)c(OC)c2)cc1S(=O)(=O)Nc1ccc(Br)cc1	-6.4	-10.0	5.6	-4.2
O=C(Cn1c(COc2ccccc2)nc2ccccc21)Nc1cc(Cl)cc(Cl)c1	16.2	73.4*	12.1	30.6*
c1ccc(-c2cc(-c3csc(-c4ccc5c(c4)OCCO5)n3)on2)cc1	51.2*	-22.5	24.3	35.3*
Cc1ccnn1CCC(=O)N1C[C@@H](c2cc(F)cc(F)c2)[C@@]2(CCCCC(=O)N2)C1	0.1	-0.4	-8.2	-11.8
COc1c(C2CCCN2Cc2ncc(C(C)(C)C)o2)c(C)nn1C (configuration not stated)	-4.4	-0.1	-11.8	-42.9
CCOC(=O)c1cccc(NC(=O)CC2C(=O)N(c3ccccc3)C(=O)N2C2CCCC2)c1 (configuration not stated)	12.2	8.2	13.3	8.5
O=C(NC1CCCc2ccccc21)c1cc2ccccn2n1 (configuration not stated)	2.4	12.5	7.3	-0.4
CC(C)CCN1CCC2(CC1)OC(C(=O)Nc1cccnc1)Cn1ccnc12 (configuration not stated)	-54.3	-1.2	-88.7	-356.2
COc1ccc(CN2C[C@H]3CCN(C(=O)COc4ccccc4)CC[C@H]3S2(=O)=O)cc1	-20.7	-63.3	-9.8	-9.4
O=[N+]([O-])c1ccc2c(c1)nc1n2CCN(Cc2ccco2)C1	60.8*	13.2	42.7*	41.9*
COc1ccc(CCNC(=O)Cn2c(=O)c3sccc3n(Cc3ccccc3F)c2=O)cc1OC	60.0*	2.0	-6.0	51.9*
CCn1ccc2ccn(CC(=O)NCc3ccc4c(c3)OCO4)c(=O)c21	-4.8	-5.8	-7.1	-4.6
O=C(COC(=O)c1cccc(Cl)c1)NC1CCCc2ccccc21 (configuration not stated)	27.0	9.1	6.2	0.7
O=C(Nc1ccc(Cl)cc1)c1noc2c1CCCC2	17.5	27.1	18.1	34.8*
